Experimental data: PubChem BioAssay AID1224856 (National Center for Advancing Translational Sciences (NCATS), 2016)
Inconclusive results are not listed. A call without a number means that no potency is given here. Active and inactive are the calls of the source. Calls follow the shape of the dose curve; as a rule, active = well fitted curve in the direction sought with a large enough effect; inconclusive = small, poorly fitted or top-dose-only effect, or another doubt; inactive = no such curve, though single readings can be large or run the other way.

experiment: Cell viability assay for measurement of the protective activity of small molecules against cell death caused by Zika virus infection in human astrocytes; settings: human astrocytes ZIKV-induced death, ATP luminescence, 72 h; series mostly up to 46.1 µM
Text: National Center for Advancing Translational Sciences [NCATS] Johns Hopkins University School of Medicine Florida State University Assay Overview: Zika virus infection causes cell death in certain cell types including human neural progenitor cells (hNPCs), astrocytes, and astrocytoma cell line (SNB-19). This cell viability assay measures the ATP content (level) in human astrocytes using a luminescence readout that is proportional to viable cell numbers. Decrease in the luminescence signal after Zika virus infection indicates the cell death caused by Zika virus. Small molecule inhibitors […] the decreased luminescence signal after Zika virus infection, indicating the protective effect of that small molecule on the cell death caused by Zika virus infection. This observed protective effect of small molecules against Zika virus induced cell death may result from inhibition of virus replication or cellular response to the virus infection.
Assay Protocol Summary: The medium for astrocytes contains AM basal medium (ScienCell, Cat.# 1801), AGS (ScienCell, Cat.# 1801), 10% FBS, and 1% Pen/Strep. The ATP content assay kit (PerkinElmer, Cat.# 6016731) was used to determine cell viability. The reagent was reconstituted and prepared as described by the manufacturer. Cells were seeded in 384- or 1536-well assay plates and cultured at 37 C with 5% CO2 for 16 to 20 hours. The typical cell seeding density in the 1536-well plate assay is 350 cells/well in 3 ul medium for astrocytes in the tissue cultured treated/PDL coated plates. Compounds were added to cells and incubated for one hour before addition of ZIKV solution to cells (2 FFU/cell). After incubation at 37 C with 5% CO2 for 72 hours, the reagent mixture of the ATP content assay kit was added to each well, followed by incubation at room temperature for 10 minutes. The luminescence intensity of the assay plates was measured using a ViewLux plate reader (PerkinElmer). […] The percentage inhibitions of the decreased cell viability by small molecule inhibitors were then calculated.

Q: For `COc1cccc(-c2cc(=O)c3ccccc3o2)c1N`, which Potency is on record?
A: The Potency was “inactive”.

Q: For `CN(C)CCCSc1ccccc1NC(=O)/C=C/c1ccccc1`, which Potency is on record?
A: Its Potency is “inactive”.

Q: With `Cc1csc(NC(=O)c2sc3nc4c(c(C(F)(F)F)c3c2N)CCC4)n1` as the compound, how does the Potency read?
A: Its Potency is “inactive”.

Q: For `Cc1ccc([N+](=O)[O-])[c]2c1[O][Hg]2`, which Potency is on record?
A: The Potency was “inactive”.

Q: Which Potency does the source give for `CC[n+]1c(-c2ccccc2)c2cc(N)ccc2c2ccc(N)cc21` here?
A: The Potency was 1950 nM (active).

Q: Which Potency does the source give for `O=c1cc(-c2ccccc2)oc2cc(O)c(O)c(O)c12` here?
A: Its Potency is “inactive”.

Q: With `Cc1c(NC(=O)c2ccc(C(C)(C)C)cc2)cccc1-c1cn(C)c(=O)c(Nc2ccc(C(=O)N3CCOCC3)cc2)n1` as the compound, how does the Potency read?
A: The Potency was “inactive”.

Q: For `CC1(C)OC2=C(C(=O)c3ccccc3C2=O)[C@H](NCc2ccccc2)[C@H]1O`, which Potency is on record?
A: The Potency was “inactive”.

Q: Which Potency does the source give for `Cc1c(N)c(=O)n(-c2ccccc2)n1C` here?
A: Its Potency is “inactive”.

Q: For `COc1ccc(-c2cc(=O)c3c(O)cc(O)cc3o2)cc1O`, which Potency is on record?
A: Its Potency is “inactive”.

Q: For `CC(C(=O)O)c1ccc(C(=O)c2cccs2)cc1` (stereo not given), which Potency is on record?
A: The Potency was “inactive”.

Q: For `Nc1ncnc2c1ncn2[C@@H]1O[C@@H](CO)[C@H](O)[C@H]1O`, which Potency is on record?
A: The Potency was “inactive”.

Q: For `CCCCCCOc1ccccc1C(N)=O`, which Potency is on record?
A: The Potency was “inactive”.

Q: For `O=C1c2ccccc2C(=O)c2c1ccc(O)c2O`, which Potency is on record?
A: The Potency was “inactive”.

Q: For `COc1cc(NC(C)CCCN)c2ncccc2c1` (stereo not given), which Potency is on record?
A: The Potency was “inactive”.

Q: For `CCCC(=O)OC[C@@H](OC(=O)CCC)[C@@H](OC(=O)CCC)[C@H](Cn1c2nc(=O)[nH]c(=O)c-2nc2cc(C)c(C)cc21)OC(=O)CCC`, which Potency is on record?
A: Its Potency is “inactive”.

Q: With `COc1ccc(-c2cc(=S)ss2)cc1` as the compound, how does the Potency read?
A: The Potency was “inactive”.

Q: With `CC(C)[C@H]1C(=O)N[C@H](CO)Cc2c[nH]c3cccc(c23)N1C` as the compound, how does the Potency read?
A: Its Potency is 1090 nM (active).

Q: With `Cc1oncc1C(=O)Nc1ccc(C(F)(F)F)cc1` as the compound, how does the Potency read?
A: The Potency was “inactive”.

Q: For `O=C(/C=C/c1ccccc1)NCCO`, which Potency is on record?
A: The Potency was “inactive”.

Q: For `COc1ccc(CC2=NN3C([C@@H](CCc4ccccc4)[C@@H](C)O)=NC(C)C3C(=O)N2)cc1OC` (stereo not given in full), which Potency is on record?
A: The Potency was “inactive”.

Q: For `CC(C)[N+](C)(CCC(C(N)=O)(c1ccccc1)c1ccccc1)C(C)C`, which Potency is on record?
A: Its Potency is “inactive”.

Q: With `CC(C(=O)O)c1ccc2c(c1)[nH]c1ccc(Cl)cc12` (stereo not given) as the compound, how does the Potency read?
A: The Potency was “inactive”.

Q: Which Potency does the source give for `O=C(Nc1ncc([N+](=O)[O-])s1)c1cccs1` here?
A: The Potency was “inactive”.

Q: With `CC(=O)OC(C)OC(=O)C(C)c1ccc(-c2ccccc2)c(F)c1` (stereo not given) as the compound, how does the Potency read?
A: The Potency was “inactive”.

Q: With `CN1CC(=O)N/C1=N/C(=O)Nc1cccc(Cl)c1` as the compound, how does the Potency read?
A: The Potency was “inactive”.

Q: Which Potency does the source give for `C[C@@H]1CCN(C(=O)CC#N)C[C@H]1N(C)c1ncnc2[nH]ccc12` here?
A: Its Potency is “inactive”.

Q: Which Potency does the source give for `CC(C(=O)O)c1ccc(C(=O)c2ccccc2)s1` (stereo not given) here?
A: Its Potency is “inactive”.

Q: Which Potency does the source give for `COP(=S)(OC)SCN1C(=O)c2ccccc2C1=O` here?
A: The Potency was “inactive”.

Q: Which Potency does the source give for `O=C(Nc1ccc(Br)cc1)c1cc(Br)cc(Br)c1O` here?
A: Its Potency is “inactive”.

Q: For `O=C(Nc1ccc(C(=O)O)c(O)c1)c1ccccc1`, which Potency is on record?
A: The Potency was “inactive”.

Q: For `O=S(=O)(O)c1ccc2nc(-c3ccccc3)[nH]c2c1`, which Potency is on record?
A: Its Potency is “inactive”.

Q: Which Potency does the source give for `N#CC1(c2ccc(NC(=O)c3cccnc3NCc3ccncc3)cc2)CCCC1` here?
A: The Potency was “inactive”.

Q: Which Potency does the source give for `O=c1c(-c2ccc(O)cc2)coc2cc(OC3O[C@H](CO)[C@H](O)[C@H](O)[C@H]3O)cc(O)c12` (stereo not given in full) here?
A: The Potency was “inactive”.

Q: With `COc1ccc(C=CC(=O)Nc2ccccc2C(=O)O)cc1OC` as the compound, how does the Potency read?
A: The Potency was “inactive”.

Q: For `O=C(C=CC=Cc1ccc2c(c1)OCO2)N1CCCCC1`, which Potency is on record?
A: Its Potency is “inactive”.

Q: With `Nc1ccc(O)c(C(=O)O)c1` as the compound, how does the Potency read?
A: The Potency was “inactive”.

Q: For `COc1ccc(NC(=O)/C=C/c2ccc(Cl)cc2)cc1`, which Potency is on record?
A: Its Potency is “inactive”.

Q: With `O=C(O)[C@@H](c1ccc(OCc2ccc3ccccc3n2)cc1)C1CCCC1` as the compound, how does the Potency read?
A: The Potency was “inactive”.

Q: With `CCN(CC)c1ccc(C(=C2C=CC(=[N+](CC)CC)C=C2)c2cc(S(=O)(=O)O)ccc2S(=O)(=O)[O-])cc1` as the compound, how does the Potency read?
A: The Potency was “inactive”.
